An excerpt weighted towards active compounds, which were near 7.9% of everything screened.
HCMV inh – qHTS Assay for inhibitors of the human cytomegalovirus (HCMV); 410,000 compounds, 4.5% hits; activity change, negative = inhibition, % at 57.5 µM; HFF cells, HCMV-luciferase reporter, 72 h; hits give low values; in the data active = activity change below about -60%; inconclusive = no clear call, values can overlap the other calls; inactive = above about -39%
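Cell-based, HFFs, 1000 cells/well, 16 h 37C; cpds in DMSO + HCMV-luc, MOI 1 PFU/cell; 72 h 37C; OneGlo luminescence after 5 min RT; norm. to buffer vs Salinomycin 10uM.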
HCV inhibitor – qHTS Assay for Inhibitors of Hepatitis C Virus (HCV). Huh7.5.1 HCVcc-Cre infection, luciferase reporter, 44 h. Potency, µM (top dose mostly 41.8 µM), for the others: at the highest dose activity change, negative = inhibition, usual class: inhibitors. 340,000 compounds, 3.4% hits; active = well fitted inhibition curve with a large enough effect; inconclusive = small, poorly fitted or top-dose-only effect, or another doubt; inactive = no such curve, though single readings can be large or run the other way; note: potency is the fitted concentration of half-maximal effect
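Luciferase read-out (15 sec integration) after a 15 min room-temperature substrate step quantifies HCVcc-Cre infection. Cells, 1,000 per well, had compound added 4 h post-plating, then virus at ~0.5 moi, and were cultured 44 h.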
MARV entry inh – qHTS for inhibitors of binding or entry into cells for Marburg Virus | Marburg virus pseudotyped entry inhibition, cell reporter | Potency, µM (titrated, usually from 37.8 µM), inactives show at the highest dose activity change, negative = inhibition, usual class: inhibitors | 300,000 compounds, 1.8% hits | AID 540276, 2011; calls by dose curve; tested in HEK293 cells; note: potency is the fitted concentration of half-maximal effect
FMDV inh – High Throughput Screening for Foot and Mouth Disease Virus Antivirals; FMDV antiviral cell-based qHTS; Potency, µM (series often up to 57.9 µM), without a hit: at the highest dose activity change, negative = inhibition, hits mostly inhibitors; 410,000 compounds, 1.2% hits; calls by dose curve; tested in HEK293T cells; note: read-out not given here; potency is the fitted concentration of half-maximal effect; nearly all actives have a fitted effect of over 45% in size
Lassa entry inh – qHTS for Inhibitors of binding or entry into cells for Lassa Virus; Lassa virus pseudotype entry inhibition, cell reporter; Potency, µM (highest dose often 37.9 µM), without a hit: at the highest dose activity change, negative = inhibition, hits mostly inhibitors; 300,000 compounds, 1.2% hits; AID 540256, 2011; calls by dose curve; tested in HEK293 cells; note: potency is the fitted concentration of half-maximal effect; nearly all actives have a fitted effect of over 50% in size
Numbers without * were called inactive; [ ] = another dose, or the depositor's remark. % is set by controls: 0 for no effect and ±100 for the full control effect.

How did Cc1cc(N2CCN(C(=O)c3ccco3)CC2)n2nc(-c3cccc(Cl)c3)cc2n1 do in these assays?
HCMV inh: -101.3*; HCV inhibitor: 10µM*; MARV entry inh: 16.4µM*; FMDV inh: inconclusive; Lassa entry inh: 25.9µM*

Results for Cc1ccc(C)c2[nH]c(=O)c(CCNC(=O)CCc3ccccc3)cc12 ?
HCMV inh: -75.7*; HCV inhibitor: 0.4%; FMDV inh: -2.4%

How did COc1ccc(C(=O)NC(c2ccccc2Cl)c2cc(Cl)c3cccnc3c2O)cc1 (centres undefined) do in these assays?
HCMV inh: -98.0*; FMDV inh: -13.2%; Lassa entry inh: inconclusive

Results for CC(C)Cn1c(C(C)C)nc([N+](=O)[O-])c1S(=O)(=O)c1ccc(F)cc1 ?
HCMV inh: -72.1*; HCV inhibitor: inconclusive; MARV entry inh: inconclusive; FMDV inh: 15.8µM*; Lassa entry inh: -25.4%

What do the screens show for `CC(=O)Cn1ncc(Br)c(Br)c1=O`?
HCMV inh: -105.4*; HCV inhibitor: inconclusive; MARV entry inh: inconclusive; FMDV inh: inconclusive; Lassa entry inh: inconclusive

What do the screens show for `Cc1ccc(Cn2c(=N)n(CC(=O)c3ccc([N+](=O)[O-])cc3)c3ccccc32)cc1`?
HCMV inh: -92.4*; HCV inhibitor: inconclusive; MARV entry inh: inconclusive; FMDV inh: inconclusive; Lassa entry inh: -21.0%

How did Cc1ccc(C)c(Nc2nn3c(=O)c4ccc(C(=O)NCCc5ccccc5)cc4nc3s2)c1 do in these assays?
HCMV inh: 8.7; FMDV inh: 0.0%; Lassa entry inh: 2.6%[46.1 µM]

What do the screens show for `Cc1ccc(Cc2cnc(NC(=O)c3ccco3)s2)cc1`?
HCMV inh: 0.5; HCV inhibitor: inconclusive; MARV entry inh: inconclusive; Lassa entry inh: inconclusive

How did COC(=O)CSc1nnc(CSc2nc(C)cc(C)n2)n1Cc1ccco1 do in these assays?
HCMV inh: 8.1; HCV inhibitor: 10.6%; MARV entry inh: -18.7%; FMDV inh: -21.1%; Lassa entry inh: 7.0%

Results for O=C(NCc1ccco1)c1nc2c(nnn2Cc2ccccc2Cl)c(=O)[nH]1 ?
HCMV inh: -97.7*; HCV inhibitor: inconclusive; MARV entry inh: inconclusive; Lassa entry inh: 13µM*

Results for COc1ccc(Nc2nc(N)nc(CSC(=S)N3CCCCC3C)n2)cc1 (centres undefined) ?
HCMV inh: -63.5*; HCV inhibitor: inconclusive; MARV entry inh: inconclusive; FMDV inh: -24.5%; Lassa entry inh: 7.08µM*

Results for CCN(Cc1ccncc1)Cc1ccc2c(c1)CN(C(=O)c1ccc(C)cc1)CCO2 ?
FMDV inh: -8.0%

How did O=C(Nc1ccc(S(=O)(=O)N2CCCC2)cc1)c1ccc(OCC2CCCO2)cc1 (centres undefined) do in these assays?
HCMV inh: -87.8*; HCV inhibitor: 11.2µM*; MARV entry inh: inconclusive; FMDV inh: 17.8µM*; Lassa entry inh: -6.1%

Results for Cc1cc(C)nc(SCc2nnc(SCC(=O)Nc3ccc(C)c(C)c3)n2Cc2ccco2)n1 ?
HCMV inh: 33.5; HCV inhibitor: 25.1µM*; MARV entry inh: inconclusive; FMDV inh: -0.6%; Lassa entry inh: inconclusive

How did Cc1sc2ncnc(N/N=C/c3ccccc3O)c2c1C do in these assays?
HCMV inh: -100.5*; HCV inhibitor: inconclusive; MARV entry inh: 3.16µM*; FMDV inh: 30.1%; Lassa entry inh: 10.3µM*

What do the screens show for `c1ccc(CN2C3=NCCCN3c3ccccc32)cc1`?
HCMV inh: -15.2; HCV inhibitor: inconclusive; MARV entry inh: inconclusive; FMDV inh: -28.3%; Lassa entry inh: -2.0%

Results for CCCCN(C)CC(O)Cn1cc(/C=C/C(=O)c2ccc(OCC)cc2)c2ccccc21 (centres undefined) ?
HCMV inh: -106.7*; MARV entry inh: inconclusive; FMDV inh: -20.7%; Lassa entry inh: inconclusive

How did COc1ccc(NC(=O)c2oc3c(c2C)-c2nn(Cc4ccccc4Cl)cc2CC3)cc1OC do in these assays?
HCMV inh: -63.7*; FMDV inh: -28.4%; Lassa entry inh: 13.5%[46.1 µM]

Results for O=C(Nc1ccccc1)c1c(F)c(F)c(F)c(F)c1F ?
HCMV inh: inconclusive; HCV inhibitor: inconclusive; MARV entry inh: 1.0%; Lassa entry inh: -5.3%

Results for CC(=O)Oc1cccc2c1C(=O)c1c(OC(C)=O)cc(C(=O)O)cc1C2=O ?
HCMV inh: -3.4; HCV inhibitor: 7.08µM*; MARV entry inh: 10.5%; FMDV inh: inconclusive; Lassa entry inh: 1.7%

How did O=C(Nc1ccc(NC(=O)C2CC2)nc1)c1ccco1 do in these assays?
HCMV inh: 11.3; HCV inhibitor: 4.2%; MARV entry inh: inconclusive; FMDV inh: 72.8%; Lassa entry inh: inconclusive

Results for Nc1c(S(=O)(=O)c2ccccc2)c2nc3ccccc3nc2n1C1CC1 ?
HCV inhibitor: 19.7%; MARV entry inh: 1.6%[46.1 µM]; FMDV inh: 37.1%; Lassa entry inh: 6.0%

What do the screens show for `COc1cccc(/C=N/NC(=O)c2[nH]c(C)c(C(=O)N/N=C/c3cccc(OC)c3O)c2C)c1O`?
HCMV inh: 57.5; HCV inhibitor: inconclusive; MARV entry inh: 8.91µM*; FMDV inh: 32.0%; Lassa entry inh: inconclusive

How did COc1ccc(C(=O)Nc2ccccc2C(=O)N/N=C/c2ccncc2)cc1OC do in these assays?
HCMV inh: 66.1; HCV inhibitor: 0.0%; MARV entry inh: inconclusive; FMDV inh: 14.1µM*; Lassa entry inh: inconclusive

What do the screens show for `Cc1ccc(/C=N/n2c(COc3ccccc3)n[nH]c2=S)s1`?
HCMV inh: -17.5; HCV inhibitor: -12.5%; MARV entry inh: 7.6%; FMDV inh: -8.9%; Lassa entry inh: 6.51µM*

Results for Cc1ccc(-n2c(C)cc(/C=N/NC(=O)c3ccc(CN4CCOCC4)cc3)c2C)cc1 ?
HCMV inh: inconclusive; HCV inhibitor: 10µM*; MARV entry inh: -18.5%; FMDV inh: inconclusive; Lassa entry inh: -29.2%

Results for Cc1ccc2nc(SCC(=O)Nc3ccccc3N3CCOCC3)c(C#N)cc2c1 ?
HCMV inh: inconclusive; HCV inhibitor: inconclusive; MARV entry inh: inconclusive; FMDV inh: 0.0%; Lassa entry inh: inconclusive

What do the screens show for `C[C@@]12C(C[C@H](O)[C@@]34C[C@@H](CCC13)[C@@H](CO)C4=O)[C@](C)(C(=O)O)CC[C@@H]2O` (some centres undefined)?
HCMV inh: -8.4; FMDV inh: -22.1%

How did Cc1ccc(C2c3[nH]c4ccccc4c3CCN2C(=O)c2ccc(N(C)C)cc2)cc1 (centres undefined) do in these assays?
HCMV inh: 64.0; FMDV inh: -17.5%; Lassa entry inh: inconclusive

What do the screens show for `Cc1ccnc(NC(c2cc(C)ccc2O)c2ccc3cccnc3c2O)c1` (centres undefined)?
HCMV inh: 110.3; MARV entry inh: inconclusive; FMDV inh: 0.0%; Lassa entry inh: inconclusive

How did CCN(CC)S(=O)(=O)c1ccc(N2CCOCC2)c(NC(=O)c2cnccn2)c1 do in these assays?
HCMV inh: inconclusive; HCV inhibitor: -28.0%; MARV entry inh: -2.5%; FMDV inh: -18.2%; Lassa entry inh: 18.4%
